Reference: the supplement of paper PMC10849652
About 7,900 targets were measured; listed, in parts, are those with a hit and a random draw of the rest. About 0.6% of all pairs of compound and target were hits. A number with no mark means an inactive call.

Assays:
Assay in all cases: log2 fold change, soluble protein after heating vs DMSO (PISA); higher = thermal stabilisation; K562 cells, 10 uM, 30 min; active = over 0.2 and 3.5 SD of the protein, either way, in both replicates (recomputed)
[1] = compound: C#Cc1cccc(Nc2ncnc3cc(OCCOC)c(OCCOC)cc23)c1 [erlotinib]
Method in brief: (§1)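 Soluble protein was quantified by TMTpro 16plex LC-MS/MS after channel sums were equalised. It was obtained as the supernatant after 21,000xg for 90 min from pooled aliquots of K562 cells (2×10^6 cells/mL, 10 μM compound, 30 min) heated for 3 min across 48°C-58°C and extracted in PBS with 0.5% NP-40 at 4°C. Thermal stability values are relative to control samples and come from duplicates. They are given as log2 fold changes.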

[2] = compound: C/C(=N\NC(=O)C1=CC(=CC=C1)S(=O)(=O)N2CCOCC2)/C3=C(C=CC(=C3)Cl)O
Method in brief: as §1

[3] = compound: C1=CC(=C(C=C1Cl)C2=NC3=NC=CN=C3C(=N2)NC4=CC=NC=C4)F
Method in brief: as §1

[4] = compound: C1=CC(=CC=C1C2=NC3=C(N2)C=C(C=C3)C(=O)N)OC4=CC=C(C=C4)Cl
Method in brief: as §1

[5] = compound: C1=CC2=C(C=CC(=C2)/C=C\3/C(=O)NC(=NCC4=CC=CS4)S3)N=C1
Method in brief: as §1

[6] = compound: C1=CC2=NC=CN=C2C=C1/C=C/3\C(=O)NC(=O)S3
Method in brief: as §1

[7] = compound: C1=CC=C(C=C1)C2=NC(=C(N2)C3=CC=NC=C3)C4=CC(=C(C=C4)Cl)O
Method in brief: as §1

[8] = compound: C1=CC=C2C(=C1)C3=NNC4=CC=CC(=C43)C2=O
Method in brief: as §1

[9] = compound: C1CCN(C1)C(=O)NC2=CC=CC(=C2)NC3=NC=C(C(=N3)NCCC4=CN=CN4)Br
Method in brief: as §1

[10] = compound: C1CN(CCC1(CC2=CC=C(C=C2)Cl)N)C3=NC=NC4=C3C=CN4
Method in brief: as §1

[11] = compound: C1COCCN1CCN2C3=CC=CC=C3N=C2NC(=O)C4=CC(=CC=C4)[N+](=O)[O-] [IRAK-1-4 Inhibitor I]
Method in brief: as §1

[12] = compound: C=CC(=O)N1CCC[C@@H](n2nc(-c3ccc(Oc4ccccc4)cc3)c3c(N)ncnc32)C1 [ibrutinib]
Method in brief: as §1

[13] = compound: CC(=O)c1cnc2ccc(-c3cc(Cl)c(O)c(Cl)c3)nc2c1N[C@H]1CC[C@H](CN(C)C)CC1
Method in brief: as §1

[14] = compound: CC(C)(C)Cn1c(N)nc2ccc(-c3[nH]c(C(C)(C)C)nc3-c3ccc(F)cc3)nc21 [ralimetinib]
Method in brief: as §1

[15] = compound: CC(C)(O)CC(=O)NCCn1ccc2ncnc(Nc3ccc(Oc4cccc(C(F)(F)F)c4)c(Cl)c3)c21
Method in brief: as §1

[16] = compound: CC(C)C1=C2N=C(C=C(N2N=C1)NCC3=CC=CC=C3)NCCCCCCN
Method in brief: as §1

[17] = compound: CC(C)C[C@@H](C=O)NC(=O)[C@H](CC(C)C)NC(=O)[C@H](CC(C)C)NC(=O)OCc1ccccc1
Method in brief: as §1

[18] = compound: CC(C)N(C[C@H]1O[C@@H](n2cnc3c(N)ncnc32)[C@H](O)[C@@H]1O)[C@H]1C[C@@H](CCc2nc3cc(C(C)(C)C)ccc3[nH]2)C1 [pinometostat]
Method in brief: as §1

[19] = compound: CC1=C(C(CC(=O)N1)C2=CC=C(C=C2)C(F)(F)F)C(=O)NC3=C(C=C4C(=C3)C=NN4)F
Method in brief: as §1

[20] = compound: CC1=C(C2=C(C=C1)C(=O)C3=CC=CC=C3N2CCCN)C
Method in brief: as §1

Chain of UniProt P42229 (P42229 whole entry, looked up): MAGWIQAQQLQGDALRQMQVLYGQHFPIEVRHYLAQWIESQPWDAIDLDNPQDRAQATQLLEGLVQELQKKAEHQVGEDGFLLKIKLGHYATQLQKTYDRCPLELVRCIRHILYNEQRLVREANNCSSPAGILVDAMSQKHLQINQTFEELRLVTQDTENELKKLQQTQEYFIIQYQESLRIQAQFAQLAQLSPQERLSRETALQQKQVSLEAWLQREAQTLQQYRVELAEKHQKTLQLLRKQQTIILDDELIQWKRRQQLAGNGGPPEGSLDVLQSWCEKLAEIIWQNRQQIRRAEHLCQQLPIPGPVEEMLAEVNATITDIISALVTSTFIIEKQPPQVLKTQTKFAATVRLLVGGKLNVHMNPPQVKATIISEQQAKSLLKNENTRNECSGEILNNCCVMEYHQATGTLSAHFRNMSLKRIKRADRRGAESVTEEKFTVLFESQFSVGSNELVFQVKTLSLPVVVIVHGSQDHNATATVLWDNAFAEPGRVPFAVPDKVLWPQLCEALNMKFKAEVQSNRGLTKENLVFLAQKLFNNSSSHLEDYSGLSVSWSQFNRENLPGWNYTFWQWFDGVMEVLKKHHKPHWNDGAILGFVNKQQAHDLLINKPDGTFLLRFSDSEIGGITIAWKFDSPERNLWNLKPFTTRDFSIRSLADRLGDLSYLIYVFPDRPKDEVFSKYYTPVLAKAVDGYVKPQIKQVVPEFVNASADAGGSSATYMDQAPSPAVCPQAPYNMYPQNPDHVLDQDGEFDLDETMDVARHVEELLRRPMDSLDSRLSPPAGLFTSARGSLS
Chain of UniProt P63165 (P63165 whole entry, looked up): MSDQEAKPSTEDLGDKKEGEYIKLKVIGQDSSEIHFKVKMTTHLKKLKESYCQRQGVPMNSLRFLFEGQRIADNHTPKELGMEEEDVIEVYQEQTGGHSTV
Chain of UniProt Q9Y6I9 (Q9Y6I9 whole entry, looked up): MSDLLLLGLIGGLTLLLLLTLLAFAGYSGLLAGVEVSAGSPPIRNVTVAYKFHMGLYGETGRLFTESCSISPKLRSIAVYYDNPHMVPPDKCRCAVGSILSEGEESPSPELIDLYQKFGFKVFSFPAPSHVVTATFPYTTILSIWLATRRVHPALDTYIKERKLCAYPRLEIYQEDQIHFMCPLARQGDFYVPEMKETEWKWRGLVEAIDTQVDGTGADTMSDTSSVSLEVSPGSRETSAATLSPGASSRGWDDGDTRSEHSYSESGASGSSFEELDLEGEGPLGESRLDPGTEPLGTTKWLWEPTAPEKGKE
Chain of UniProt Q14849 (Q14849 whole entry, looked up): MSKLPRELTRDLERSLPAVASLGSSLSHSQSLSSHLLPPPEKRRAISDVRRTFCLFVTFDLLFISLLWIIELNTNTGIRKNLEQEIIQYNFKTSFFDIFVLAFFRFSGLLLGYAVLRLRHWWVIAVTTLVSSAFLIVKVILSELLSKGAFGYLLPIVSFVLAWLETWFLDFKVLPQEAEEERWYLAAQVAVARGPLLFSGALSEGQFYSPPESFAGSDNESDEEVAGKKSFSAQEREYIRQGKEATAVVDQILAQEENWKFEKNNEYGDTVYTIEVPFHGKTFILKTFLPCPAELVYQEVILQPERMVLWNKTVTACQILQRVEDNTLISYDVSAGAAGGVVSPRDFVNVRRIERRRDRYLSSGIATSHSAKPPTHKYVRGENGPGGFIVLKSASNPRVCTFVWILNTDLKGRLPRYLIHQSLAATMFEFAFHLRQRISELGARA
Chain of UniProt P02786 (P02786 whole entry, looked up): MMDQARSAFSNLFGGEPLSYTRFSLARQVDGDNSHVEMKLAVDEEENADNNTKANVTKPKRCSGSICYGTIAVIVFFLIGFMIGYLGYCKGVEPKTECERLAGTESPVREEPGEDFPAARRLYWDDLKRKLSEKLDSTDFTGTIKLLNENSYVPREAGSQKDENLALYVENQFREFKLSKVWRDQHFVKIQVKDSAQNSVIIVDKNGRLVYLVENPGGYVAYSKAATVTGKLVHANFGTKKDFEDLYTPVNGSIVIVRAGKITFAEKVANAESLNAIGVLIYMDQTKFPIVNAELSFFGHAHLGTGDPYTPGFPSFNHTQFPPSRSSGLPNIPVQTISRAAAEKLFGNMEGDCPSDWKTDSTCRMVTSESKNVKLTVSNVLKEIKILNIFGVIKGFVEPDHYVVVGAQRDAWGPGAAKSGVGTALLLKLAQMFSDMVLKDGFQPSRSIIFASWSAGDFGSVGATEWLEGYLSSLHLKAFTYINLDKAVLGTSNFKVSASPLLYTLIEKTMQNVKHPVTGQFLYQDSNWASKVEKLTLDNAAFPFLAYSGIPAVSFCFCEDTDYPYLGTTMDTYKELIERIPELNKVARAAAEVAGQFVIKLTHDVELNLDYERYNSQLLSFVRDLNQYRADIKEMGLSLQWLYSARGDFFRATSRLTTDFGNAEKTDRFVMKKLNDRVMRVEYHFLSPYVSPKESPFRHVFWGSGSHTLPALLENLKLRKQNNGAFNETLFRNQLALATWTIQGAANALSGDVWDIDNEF
Chain of UniProt Q9P2R7 (Q9P2R7 whole entry, looked up): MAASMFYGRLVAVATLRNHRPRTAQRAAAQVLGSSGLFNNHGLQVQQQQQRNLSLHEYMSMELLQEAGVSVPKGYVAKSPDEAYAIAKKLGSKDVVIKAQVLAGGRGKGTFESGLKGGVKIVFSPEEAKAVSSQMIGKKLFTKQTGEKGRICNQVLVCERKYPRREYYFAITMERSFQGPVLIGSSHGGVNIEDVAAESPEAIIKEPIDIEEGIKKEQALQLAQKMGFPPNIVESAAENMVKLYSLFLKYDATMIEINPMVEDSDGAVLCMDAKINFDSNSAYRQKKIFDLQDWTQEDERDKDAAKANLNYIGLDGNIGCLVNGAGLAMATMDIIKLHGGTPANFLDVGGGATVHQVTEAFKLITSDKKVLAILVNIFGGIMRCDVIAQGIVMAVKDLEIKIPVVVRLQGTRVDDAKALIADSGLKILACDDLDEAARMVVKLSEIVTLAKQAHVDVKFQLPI
Chain of UniProt Q16842 (Q16842 whole entry, looked up): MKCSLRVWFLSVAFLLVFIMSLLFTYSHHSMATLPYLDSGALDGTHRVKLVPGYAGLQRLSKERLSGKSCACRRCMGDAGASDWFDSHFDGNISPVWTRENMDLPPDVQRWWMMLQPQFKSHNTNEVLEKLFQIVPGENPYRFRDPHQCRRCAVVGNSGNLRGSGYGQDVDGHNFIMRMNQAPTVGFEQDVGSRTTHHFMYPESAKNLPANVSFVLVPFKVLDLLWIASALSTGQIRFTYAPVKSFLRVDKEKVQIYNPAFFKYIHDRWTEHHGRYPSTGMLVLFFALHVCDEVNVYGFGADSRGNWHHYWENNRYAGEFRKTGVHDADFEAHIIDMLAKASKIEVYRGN
Chain of UniProt O15400 (O15400 whole entry, looked up): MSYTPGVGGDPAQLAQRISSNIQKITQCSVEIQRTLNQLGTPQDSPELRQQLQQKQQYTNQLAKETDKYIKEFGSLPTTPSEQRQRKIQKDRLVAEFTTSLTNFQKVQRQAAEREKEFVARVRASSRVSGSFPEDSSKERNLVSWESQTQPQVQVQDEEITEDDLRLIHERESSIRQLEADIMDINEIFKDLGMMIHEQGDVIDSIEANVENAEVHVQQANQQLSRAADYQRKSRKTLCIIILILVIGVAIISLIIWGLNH
Chain of UniProt Q9H2G2 (Q9H2G2 whole entry, looked up): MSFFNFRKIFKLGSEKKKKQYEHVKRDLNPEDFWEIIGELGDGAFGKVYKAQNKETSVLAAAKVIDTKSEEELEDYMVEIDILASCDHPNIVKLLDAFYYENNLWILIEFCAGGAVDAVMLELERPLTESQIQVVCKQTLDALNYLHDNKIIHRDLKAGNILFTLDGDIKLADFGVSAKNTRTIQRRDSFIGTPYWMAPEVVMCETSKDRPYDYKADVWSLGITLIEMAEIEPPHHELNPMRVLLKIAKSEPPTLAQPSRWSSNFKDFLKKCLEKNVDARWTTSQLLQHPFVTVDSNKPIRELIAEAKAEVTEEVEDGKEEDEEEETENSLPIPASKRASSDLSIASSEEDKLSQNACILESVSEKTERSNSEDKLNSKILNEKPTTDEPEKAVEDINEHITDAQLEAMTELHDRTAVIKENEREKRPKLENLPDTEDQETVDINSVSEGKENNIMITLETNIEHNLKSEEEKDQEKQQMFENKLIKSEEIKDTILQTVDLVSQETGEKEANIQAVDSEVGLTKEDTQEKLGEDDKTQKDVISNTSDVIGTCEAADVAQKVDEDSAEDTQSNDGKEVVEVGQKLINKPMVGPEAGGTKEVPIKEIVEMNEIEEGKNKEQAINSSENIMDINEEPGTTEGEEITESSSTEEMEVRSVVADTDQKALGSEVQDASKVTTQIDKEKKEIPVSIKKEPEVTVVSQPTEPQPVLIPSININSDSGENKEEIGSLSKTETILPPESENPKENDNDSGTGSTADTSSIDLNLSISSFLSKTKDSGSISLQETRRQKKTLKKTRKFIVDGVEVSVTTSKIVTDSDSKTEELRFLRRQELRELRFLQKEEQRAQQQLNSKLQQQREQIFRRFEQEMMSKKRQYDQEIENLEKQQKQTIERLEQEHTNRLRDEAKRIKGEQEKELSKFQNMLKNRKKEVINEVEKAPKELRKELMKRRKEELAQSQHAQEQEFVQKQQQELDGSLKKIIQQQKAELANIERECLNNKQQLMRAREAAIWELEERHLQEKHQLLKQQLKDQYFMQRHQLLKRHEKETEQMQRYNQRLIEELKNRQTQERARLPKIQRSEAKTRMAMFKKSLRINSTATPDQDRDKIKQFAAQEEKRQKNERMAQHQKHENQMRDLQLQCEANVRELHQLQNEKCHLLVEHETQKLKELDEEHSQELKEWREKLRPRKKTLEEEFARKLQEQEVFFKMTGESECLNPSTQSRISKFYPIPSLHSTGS
Chain of UniProt Q9BSF4 (Q9BSF4 whole entry, looked up): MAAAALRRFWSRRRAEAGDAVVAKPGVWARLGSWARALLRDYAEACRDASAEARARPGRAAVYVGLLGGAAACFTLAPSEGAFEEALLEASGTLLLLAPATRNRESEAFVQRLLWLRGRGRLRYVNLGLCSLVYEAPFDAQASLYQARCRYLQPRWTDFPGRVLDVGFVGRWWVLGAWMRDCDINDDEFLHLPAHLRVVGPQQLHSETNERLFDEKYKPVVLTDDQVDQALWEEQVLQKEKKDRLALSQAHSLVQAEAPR

Target | log2 fold change [1] | log2 fold change [2] | log2 fold change [3] | log2 fold change [4] | log2 fold change [5] | log2 fold change [6] | log2 fold change [7] | log2 fold change [8] | log2 fold change [9] | log2 fold change [10] | log2 fold change [11] | log2 fold change [12] | log2 fold change [13] | log2 fold change [14] | log2 fold change [15] | log2 fold change [16] | log2 fold change [17] | log2 fold change [18] | log2 fold change [19] | log2 fold change [20]
THADA (UniProt Q6YHU6) | 0.039 | 0.068 | 0.03 | 0.035 | 0.071 | 0.007 | 0.029 | -0.002 | -0.011 | -0.006 | 0.007 | -0.026 | -0.062 | 0.053 | -0.166 | -0.225 | -0.071 | 0.016 | -0.05 | -0.047
SUCLA2 (UniProt Q9P2R7) | 0.024 | 0.016 | 0.072 | -0.031 | 0.049 | -0.018 | 0.037 | -0.019 | 0.004 | -0.01 | 0.02 | -0.045 | 0.014 | -0.021 | -0.151 | -0.107 | -0.033 | -0.034 | -0.021 | 0.022
ST3GAL2 (UniProt Q16842) | 0.032 | 0.07 | -0.069 | 0.009 | -0.085 | -0.052 | -0.057 | 0.045 | -0.024 | 0.108 | -0.183 | -0.105 | -0.115 | -0.009 | 0.119 | -0.12 | 0.066 | -0.031 | -0.037 | 0.046
SORT1 (UniProt Q99523) | 0.005 | -0.024 | 0.03 | -0.012 | 0.014 | 0.034 | 0.022 | -0.018 | -0.012 | 0.06 | 0.044 | 0.044 | 0.031 | -0.005 | -0.027 | -0.202 | -0.028 | -0.03 | -0.002 | -0.019
SUPT16H (UniProt Q9Y5B9) | 0.177 | 0.25 | 0.091 | -0.012 | 0.155 | 0 | 0.064 | 0.098 | -0.098 | -0.011 | -0.155 | -0.139 | -0.259 | -0.059 | -0.174 | -0.26 | 0.083 | 0.044 | -0.015 | -1.34 (active)
STARD3 (UniProt Q14849) | -0.073 | 0.133 | -0.05 | 0.022 | -0.095 | 0.058 | -0.028 | 0.197 | 0.059 | 0.04 | -0.075 | 0.23 | -0.033 | 0.033 | -0.075 | -0.429 (active) | 0.122 | 0 | 0.222 | -0.044
TANK (UniProt Q92844) | -0.019 | -0.031 | 0.101 | -0.048 | 0.002 | 0.053 | -0.024 | -0.028 | 0.014 | 0.01 | -0.035 | 0.087 | -0.181 | 0.034 | -0.024 | 0.007 | 0.127 | -0.047 | 0.033 | -0.053
STX7 (UniProt O15400) | 0.02 | -0.029 | 0.02 | 0.021 | -0.02 | 0.02 | -0.009 | -0.007 | 0 | 0.056 | -0.01 | 0.024 | 0.011 | -0.039 | 0.012 | -0.087 | -0.009 | -0.109 | 0 | 0.017
TEX264 (UniProt Q9Y6I9) | 0.099 | 0.024 | 0.034 | 0.769 (active) | 0.325 | 0 | 0.203 | 0.349 | 0.033 | 0 | -0.011 | -0.049 | -0.022 | 0 | 0.19 | -0.148 | -0.035 | -0.005 | -0.155 | 0.091
SLK isoform 2 (UniProt Q9H2G2) | -0.023 | 0.083 | -0.098 | -0.001 | 0.043 | 0.075 | -0.135 | -0.047 | -0.028 | -0.057 | -0.008 | -0.123 | 0.04 | 0.005 | -0.216 | 0.002 | 0.022 | 0.022 | -0.025 | 0.073
SUMO1 (UniProt P63165) | -0.126 | 0.167 | 0.006 | -0.06 | 0.182 | 0.043 | 0.045 | -0.06 | 0.211 | 0.033 | -0.079 | -0.007 | -0.077 | 0.053 | 0.139 | -0.065 | 0.01 | 0.022 | 0.042 | -0.125
TIMM21 (UniProt Q9BVV7) | 0.026 | 0.068 | 0.004 | -0.008 | 0.035 | -0.001 | -0.001 | 0.081 | -0.002 | 0.021 | -0.009 | -0.02 | -0.026 | -0.01 | 0.011 | -0.169 | 0.099 | -0.02 | -0.013 | 0.063
TFRC (UniProt P02786) | 0.002 | 0.017 | 0.022 | 0.006 | 0.037 | 0.027 | 0.023 | -0.011 | 0.006 | 0.055 | 0.058 | 0.026 | -0.023 | -0.005 | 0.001 | -0.032 | -0.005 | -0.02 | 0.001 | -0.03
STAT5A (UniProt P42229) | 0.033 | 0.173 | 0.035 | 0.048 | 0.083 | 0.01 | 0.06 | -0.026 | -0.077 | -0.028 | -0.116 | -0.088 | -0.164 | 0.046 | 0.019 | -0.053 | 0.006 | 0.033 | -0.002 | -0.009
TIMM29 (UniProt Q9BSF4) | 0.028 | 0.042 | 0.049 | -0.025 | 0.064 | 0.018 | -0.035 | -0.024 | 0.037 | 0.011 | -0.202 | 0.024 | -0.014 | -0.101 | 0.008 | 0.071 | -0.031 | 0.444 (active) | -0.004 | -0.052
SPCS2 (UniProt Q15005) | -0.022 | 0.015 | 0.077 | -0.043 | 0.011 | 0.029 | -0.004 | -0.08 | -0.005 | 0.001 | -0.014 | -0.037 | -0.039 | -0.047 | -0.016 | -0.01 | -0.058 | -0.062 | -0.033 | 0.002
